Results on 13 compounds are retold here after ChEMBL document CHEMBL1961873, “Compounds: GSK PKIS; Assays: Nanosyn kinase panel” (2012).

The target in assay [1] is T1, Serine/threonine-protein kinase Nek9 (Homo sapiens) (UniProt Q8TD19).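 Further: each value is a mean percent inhibition of NEK9.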
T1 sequence (whole entry): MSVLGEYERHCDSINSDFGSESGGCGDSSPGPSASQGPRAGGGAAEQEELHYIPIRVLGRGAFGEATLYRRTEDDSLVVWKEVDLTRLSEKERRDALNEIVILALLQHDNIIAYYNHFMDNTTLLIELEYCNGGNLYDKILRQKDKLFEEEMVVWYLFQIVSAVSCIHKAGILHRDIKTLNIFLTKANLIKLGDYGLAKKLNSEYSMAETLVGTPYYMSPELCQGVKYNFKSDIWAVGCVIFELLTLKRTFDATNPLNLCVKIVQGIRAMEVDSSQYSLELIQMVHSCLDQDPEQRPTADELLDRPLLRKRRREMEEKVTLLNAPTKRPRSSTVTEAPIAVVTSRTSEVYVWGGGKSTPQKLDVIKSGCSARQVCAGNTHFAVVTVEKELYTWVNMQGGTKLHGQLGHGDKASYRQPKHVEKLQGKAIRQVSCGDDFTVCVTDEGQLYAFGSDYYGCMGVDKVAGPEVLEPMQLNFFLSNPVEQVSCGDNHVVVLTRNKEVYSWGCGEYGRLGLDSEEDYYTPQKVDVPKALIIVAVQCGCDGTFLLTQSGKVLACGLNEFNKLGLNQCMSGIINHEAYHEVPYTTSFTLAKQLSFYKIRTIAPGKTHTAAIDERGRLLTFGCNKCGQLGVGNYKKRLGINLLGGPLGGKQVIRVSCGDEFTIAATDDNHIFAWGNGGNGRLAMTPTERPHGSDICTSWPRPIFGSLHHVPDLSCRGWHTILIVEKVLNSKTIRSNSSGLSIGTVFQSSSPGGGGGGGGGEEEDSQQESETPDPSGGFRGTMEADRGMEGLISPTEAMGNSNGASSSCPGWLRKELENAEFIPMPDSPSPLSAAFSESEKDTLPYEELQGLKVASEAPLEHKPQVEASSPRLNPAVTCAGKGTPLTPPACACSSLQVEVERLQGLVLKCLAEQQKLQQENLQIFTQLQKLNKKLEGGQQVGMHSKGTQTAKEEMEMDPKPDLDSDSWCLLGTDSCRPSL
To be noted: at 1 µM.

The target of assay [2] is Serine/threonine-protein kinase PLK1 (Homo sapiens) (UniProt P53350). To be noted: at 0.1 µM.
The target is the same in assay [3]. To be noted: at 1 µM.
Assay [4] addresses T2, Dual specificity protein kinase TTK (Homo sapiens) (UniProt P33981).
T2 sequence (whole entry): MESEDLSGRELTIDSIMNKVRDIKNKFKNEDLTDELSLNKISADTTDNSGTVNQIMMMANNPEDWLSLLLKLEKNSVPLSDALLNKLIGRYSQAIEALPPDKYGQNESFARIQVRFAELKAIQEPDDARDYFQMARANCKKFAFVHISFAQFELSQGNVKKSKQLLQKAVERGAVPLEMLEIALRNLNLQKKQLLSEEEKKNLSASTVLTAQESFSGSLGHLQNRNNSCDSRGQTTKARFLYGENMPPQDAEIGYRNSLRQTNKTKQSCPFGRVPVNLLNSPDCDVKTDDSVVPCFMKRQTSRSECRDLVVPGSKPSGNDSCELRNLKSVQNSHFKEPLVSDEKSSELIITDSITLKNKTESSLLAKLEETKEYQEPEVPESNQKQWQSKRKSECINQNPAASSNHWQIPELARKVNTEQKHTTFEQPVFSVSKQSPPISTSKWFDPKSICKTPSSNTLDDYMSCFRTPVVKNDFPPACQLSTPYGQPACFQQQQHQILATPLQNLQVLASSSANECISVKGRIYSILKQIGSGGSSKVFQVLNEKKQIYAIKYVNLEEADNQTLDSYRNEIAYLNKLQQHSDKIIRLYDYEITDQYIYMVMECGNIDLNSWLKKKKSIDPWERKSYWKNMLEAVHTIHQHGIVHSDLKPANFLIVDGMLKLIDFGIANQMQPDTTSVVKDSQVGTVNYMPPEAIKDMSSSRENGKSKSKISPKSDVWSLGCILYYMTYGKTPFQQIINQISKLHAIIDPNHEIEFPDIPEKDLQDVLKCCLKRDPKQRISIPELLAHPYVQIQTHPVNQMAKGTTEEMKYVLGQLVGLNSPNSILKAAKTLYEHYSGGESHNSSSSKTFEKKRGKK
The following applies: at 0.1 µM.

The subject of assay [5] is T3, Receptor-type tyrosine-protein kinase FLT3 (Homo sapiens), P36888 [D835Y].
T3 sequence (whole entry): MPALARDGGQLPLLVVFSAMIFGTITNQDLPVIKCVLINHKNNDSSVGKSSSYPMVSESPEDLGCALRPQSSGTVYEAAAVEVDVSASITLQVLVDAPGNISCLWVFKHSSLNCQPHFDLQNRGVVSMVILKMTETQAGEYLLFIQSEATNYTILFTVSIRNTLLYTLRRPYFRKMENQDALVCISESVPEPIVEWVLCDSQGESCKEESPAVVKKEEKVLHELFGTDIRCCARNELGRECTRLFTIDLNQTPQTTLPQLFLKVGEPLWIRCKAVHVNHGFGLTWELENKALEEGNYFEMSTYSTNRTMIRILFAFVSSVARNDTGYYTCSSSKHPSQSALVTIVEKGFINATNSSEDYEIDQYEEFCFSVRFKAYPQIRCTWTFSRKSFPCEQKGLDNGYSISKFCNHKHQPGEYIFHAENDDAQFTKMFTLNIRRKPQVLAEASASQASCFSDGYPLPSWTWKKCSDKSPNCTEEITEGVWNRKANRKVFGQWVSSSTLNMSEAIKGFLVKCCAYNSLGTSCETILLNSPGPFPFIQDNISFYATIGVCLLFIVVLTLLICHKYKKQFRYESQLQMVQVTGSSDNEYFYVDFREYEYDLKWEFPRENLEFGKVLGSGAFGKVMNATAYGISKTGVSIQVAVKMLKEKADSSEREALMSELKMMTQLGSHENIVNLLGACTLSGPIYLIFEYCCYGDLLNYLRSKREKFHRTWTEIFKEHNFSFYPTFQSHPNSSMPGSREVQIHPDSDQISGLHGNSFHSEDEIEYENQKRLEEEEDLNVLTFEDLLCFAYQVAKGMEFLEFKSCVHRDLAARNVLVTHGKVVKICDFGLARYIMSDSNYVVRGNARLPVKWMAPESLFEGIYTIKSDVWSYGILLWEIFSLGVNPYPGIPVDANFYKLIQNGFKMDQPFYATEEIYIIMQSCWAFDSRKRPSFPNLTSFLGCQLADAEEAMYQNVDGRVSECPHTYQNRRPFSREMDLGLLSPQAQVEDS
To be noted: at 1 µM.

In assay [6] the target is Vascular endothelial growth factor receptor 3 (Homo sapiens) (UniProt P35916). To be noted: at 0.1 µM.
Assay [7] has the same target. To be noted: at 1 µM.
For assay [8], the target named is Macrophage colony-stimulating factor 1 receptor (Homo sapiens) (UniProt P07333). The following applies: at 0.1 µM.
For assay [9] the target is unchanged. The following applies: at 1 µM.
The target in assay [10] is Tyrosine-protein kinase Fyn (Homo sapiens) (UniProt P06241). To be noted: at 0.1 µM.

The inhibition is the relative decrease from the control value, in per cent.

Chain of Tyrosine-protein kinase Fyn (Homo sapiens) (P06241 2-537 limits assumed): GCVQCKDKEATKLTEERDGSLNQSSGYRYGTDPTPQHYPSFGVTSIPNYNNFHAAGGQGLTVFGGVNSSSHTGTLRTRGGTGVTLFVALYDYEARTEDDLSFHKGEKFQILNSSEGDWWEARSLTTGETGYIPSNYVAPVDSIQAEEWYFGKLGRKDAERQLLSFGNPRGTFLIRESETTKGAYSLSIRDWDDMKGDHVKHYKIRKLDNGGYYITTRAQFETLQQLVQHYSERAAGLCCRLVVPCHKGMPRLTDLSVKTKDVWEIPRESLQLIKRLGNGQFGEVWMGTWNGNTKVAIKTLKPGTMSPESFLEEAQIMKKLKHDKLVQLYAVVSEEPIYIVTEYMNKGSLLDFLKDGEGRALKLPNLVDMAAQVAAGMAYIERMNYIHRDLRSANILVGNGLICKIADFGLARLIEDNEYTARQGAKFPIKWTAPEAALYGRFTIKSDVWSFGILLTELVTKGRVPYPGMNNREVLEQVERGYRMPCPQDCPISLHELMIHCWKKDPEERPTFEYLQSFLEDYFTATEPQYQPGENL
Chain of Vascular endothelial growth factor receptor 3 (Homo sapiens) (P35916 whole entry): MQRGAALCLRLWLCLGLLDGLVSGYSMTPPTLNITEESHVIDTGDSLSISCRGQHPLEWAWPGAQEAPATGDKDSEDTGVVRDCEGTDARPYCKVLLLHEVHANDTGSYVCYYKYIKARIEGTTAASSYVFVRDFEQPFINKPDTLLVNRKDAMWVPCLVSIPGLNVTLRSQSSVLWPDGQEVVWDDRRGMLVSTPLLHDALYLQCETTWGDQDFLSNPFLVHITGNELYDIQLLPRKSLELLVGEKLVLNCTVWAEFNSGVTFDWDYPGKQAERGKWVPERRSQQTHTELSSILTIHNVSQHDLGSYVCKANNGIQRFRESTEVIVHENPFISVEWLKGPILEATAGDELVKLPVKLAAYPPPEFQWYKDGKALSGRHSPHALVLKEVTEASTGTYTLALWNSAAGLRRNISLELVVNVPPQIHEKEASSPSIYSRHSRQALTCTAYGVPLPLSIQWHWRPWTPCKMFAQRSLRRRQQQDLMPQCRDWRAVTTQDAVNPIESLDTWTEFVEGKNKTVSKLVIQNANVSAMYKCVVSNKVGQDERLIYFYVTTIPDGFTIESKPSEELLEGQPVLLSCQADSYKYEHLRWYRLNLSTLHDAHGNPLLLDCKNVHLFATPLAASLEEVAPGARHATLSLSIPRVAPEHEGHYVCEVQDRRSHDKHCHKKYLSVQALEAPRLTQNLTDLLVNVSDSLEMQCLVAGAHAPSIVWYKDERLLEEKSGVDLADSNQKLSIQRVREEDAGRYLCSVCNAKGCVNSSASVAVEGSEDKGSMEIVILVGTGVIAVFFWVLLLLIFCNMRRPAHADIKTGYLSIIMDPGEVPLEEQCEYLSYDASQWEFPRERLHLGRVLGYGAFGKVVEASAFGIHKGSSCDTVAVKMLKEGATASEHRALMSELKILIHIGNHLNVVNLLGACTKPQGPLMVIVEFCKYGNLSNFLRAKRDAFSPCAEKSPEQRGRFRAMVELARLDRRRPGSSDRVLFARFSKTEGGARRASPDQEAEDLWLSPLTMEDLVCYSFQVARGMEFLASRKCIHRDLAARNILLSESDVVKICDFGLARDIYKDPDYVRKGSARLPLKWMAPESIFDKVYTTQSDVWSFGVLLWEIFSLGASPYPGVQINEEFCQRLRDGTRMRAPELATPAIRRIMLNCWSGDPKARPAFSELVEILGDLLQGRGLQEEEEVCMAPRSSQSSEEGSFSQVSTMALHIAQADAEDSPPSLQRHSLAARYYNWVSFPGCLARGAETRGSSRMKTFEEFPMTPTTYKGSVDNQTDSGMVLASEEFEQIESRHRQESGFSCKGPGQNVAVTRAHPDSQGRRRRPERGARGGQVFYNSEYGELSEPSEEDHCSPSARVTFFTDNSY
Chain of Serine/threonine-protein kinase PLK1 (Homo sapiens) (P53350 whole entry): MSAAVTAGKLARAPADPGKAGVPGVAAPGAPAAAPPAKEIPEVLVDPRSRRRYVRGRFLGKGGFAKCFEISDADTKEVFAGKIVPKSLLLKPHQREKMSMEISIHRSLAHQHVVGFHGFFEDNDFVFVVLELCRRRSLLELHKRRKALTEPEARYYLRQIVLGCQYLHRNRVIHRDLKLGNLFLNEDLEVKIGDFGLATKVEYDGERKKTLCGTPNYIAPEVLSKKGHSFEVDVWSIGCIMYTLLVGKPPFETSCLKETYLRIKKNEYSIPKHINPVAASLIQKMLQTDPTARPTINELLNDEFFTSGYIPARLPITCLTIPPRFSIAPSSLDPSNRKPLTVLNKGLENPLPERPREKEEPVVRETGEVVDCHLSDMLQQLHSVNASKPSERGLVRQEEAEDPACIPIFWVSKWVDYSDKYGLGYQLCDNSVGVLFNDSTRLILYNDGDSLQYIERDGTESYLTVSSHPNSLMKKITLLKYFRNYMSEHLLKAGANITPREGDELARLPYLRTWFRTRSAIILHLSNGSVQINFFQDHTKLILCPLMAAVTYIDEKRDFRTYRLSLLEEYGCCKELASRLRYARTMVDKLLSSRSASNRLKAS
Chain of Macrophage colony-stimulating factor 1 receptor (Homo sapiens) (P07333 whole entry): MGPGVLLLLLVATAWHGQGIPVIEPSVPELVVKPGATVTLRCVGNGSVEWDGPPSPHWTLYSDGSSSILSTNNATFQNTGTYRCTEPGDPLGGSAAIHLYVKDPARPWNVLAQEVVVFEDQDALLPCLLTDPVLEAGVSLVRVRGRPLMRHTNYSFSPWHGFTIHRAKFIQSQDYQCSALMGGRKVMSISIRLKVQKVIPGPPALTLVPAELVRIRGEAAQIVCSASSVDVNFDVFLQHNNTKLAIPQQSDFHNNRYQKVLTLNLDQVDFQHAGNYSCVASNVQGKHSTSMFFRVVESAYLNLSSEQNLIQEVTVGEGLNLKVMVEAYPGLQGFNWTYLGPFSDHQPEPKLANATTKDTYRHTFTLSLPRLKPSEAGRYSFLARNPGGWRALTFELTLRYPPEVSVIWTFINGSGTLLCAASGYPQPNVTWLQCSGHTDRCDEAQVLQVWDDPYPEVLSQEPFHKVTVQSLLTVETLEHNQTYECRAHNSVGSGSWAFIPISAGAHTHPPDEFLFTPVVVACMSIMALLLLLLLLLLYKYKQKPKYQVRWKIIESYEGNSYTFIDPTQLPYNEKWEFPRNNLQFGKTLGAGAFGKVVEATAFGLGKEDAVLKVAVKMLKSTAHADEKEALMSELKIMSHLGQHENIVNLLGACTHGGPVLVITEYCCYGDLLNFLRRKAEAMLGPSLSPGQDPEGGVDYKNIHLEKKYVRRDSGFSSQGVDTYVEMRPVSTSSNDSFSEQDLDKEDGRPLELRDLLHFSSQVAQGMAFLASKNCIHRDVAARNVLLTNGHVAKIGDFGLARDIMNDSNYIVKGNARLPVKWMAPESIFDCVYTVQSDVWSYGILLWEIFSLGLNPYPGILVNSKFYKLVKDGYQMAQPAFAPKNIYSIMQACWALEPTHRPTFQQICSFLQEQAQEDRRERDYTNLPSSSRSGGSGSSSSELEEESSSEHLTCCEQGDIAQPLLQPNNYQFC

For `Nc1ncnc2occ(-c3ccc(NC(=O)Nc4cccc(C(F)(F)F)c4)cc3)c12`, the inhibition in [1] was determined as 17.9%; in assay [2] it was 4.84%; in assay [3], 5.99%; in [4], 7.86%; in assay [5], 34.6%; in [6] it was 53%. Moreover, the inhibition was 99.6% in assay [7], 98.1% in assay [8], 78% in [9] and 3.58% in assay [10].

`COc1cc2ncn(-c3cc(O[C@H](C)c4ccccc4Cl)c(C(N)=O)s3)c2cc1OC`: the inhibition was 91.6% in [1]; 9.01% in [4]; 39.6% in assay [5]; 31.8% in assay [6]; 81.3% in assay [7]; 8.07% in assay [8]. The inhibition in assay [9] turned out to be 41.9%; in assay [10], 2%.

On to `CS(=O)(=O)CCNCc1nc(-c2ccc3ncnc(Nc4ccc(F)c(Cl)c4)c3c2)cs1`, for which the inhibition was -7.92% in assay [1]; 1.65% in [2]; 1.15% in assay [3]; 1.71% in assay [4]; 5.8% in assay [5]; 3.61% in assay [6]. Moreover, the inhibition in assay [7] is 6.4%; in assay [8], 1.81%; in assay [9], 3.54%; in assay [10] it was -1.21%.

With `O=C1NC(=O)C(c2ccc(Cl)cc2)=C1Nc1ccc(Cl)c(C(=O)O)c1`, the inhibition in assay [1] is -2.24%; in assay [2], -1.32%; in assay [3], -2.04%; in [4], -4.32%; in assay [5], 2.75%; in [6], 1.23%. Also, the inhibition in assay [7] was 6.6%; in assay [8], 0.6%; in assay [9], 2.16%; in [10], 2.16%.

As for `COc1cc(C=NNc2ncnc3c2cnn3-c2ccccc2)ccc1O`, the inhibition in assay [1] came to 1.08%; in [2], 2.41%; in assay [3] it was 3.03%; in assay [4], 3.02%; in [5] it was 56.8%; in [6] it was 5.09%. For the same compound, the inhibition in assay [7] was found to be 24.4%; in [8] it was 7.04%; in [9], 26.8%; in [10], 11%.

As to `O=C1NC(=O)C(N2CCc3ccccc32)=C1c1ccc(Cl)cc1`, the inhibition was 6.39% in assay [1]; 3.88% in assay [2]; 2.74% in assay [3]; 7.71% in assay [4]; 14.7% in [5]; 1.62% in [6]. Besides, the inhibition in assay [7] came out at 0.97%; in assay [8] it was 4.95%; in assay [9] it was 4.62%; in assay [10], 4.56%.

As for `Cc1cccc(-c2n[nH]cc2-c2ccc3ncccc3n2)n1`, the inhibition in assay [1] was 4.16%; in [2], 0.53%; in assay [3], 3.07%; in assay [4], 2.51%; in assay [5] it was -2.35%; in assay [6], 4.9%. The inhibition in assay [7] was 39.4%; in [8] it was 2.38%; in assay [9], 2.47%; in assay [10] it was 0.64%.

In the case of `COC(=O)Nc1nc2cc(Oc3ccc(NC(=O)Nc4cccc(C(=O)O)c4)cc3)ccc2[nH]1`, the inhibition is 1.76% in [1]; 0.16% in assay [2]; 0.8% in [3]; 1.59% in assay [4]; 4.78% in [5]; -5.74% in [7]. Moreover, the values for the inhibition in [8], in [9] and in [10] were 3.75%, 8.4% and -5.06%, respectively.

With `CCn1c(-c2nonc2N)nc2c(N3CCCC3)nccc21`, the inhibition in assay [1] was 1.67%; in assay [2], 1.87%; in [3], -0.08%; in assay [4], 9.05%; in assay [5], -4.08%; in assay [6], 2.79%. The inhibition in assay [7] was 3.38%; in assay [8], -0.51%; in assay [9], 0.02%; in assay [10] it was -0.01%.

Regarding `NS(=O)(=O)c1ccc(N/N=C2\C(=O)Nc3ccc(C(=O)NCCc4c[nH]cn4)cc32)cc1`, the inhibition in [1] worked out at 10.4%; in assay [2] it was 5.66%; in assay [3], 10.8%; in assay [4], 37.9%; in [5], 48%; in assay [6], 6.93%. Also, the inhibition in assay [7] was determined as 26.4%; in assay [9], 15.4%; in assay [10], 3.46%.

With `CS(=O)(=O)CCNCc1ccc(-c2ccc3ncnc(Nc4ccc(OCc5cccc(F)c5)c(C(F)(F)F)c4)c3c2)o1`, the inhibition was 10.1% in [1]; 3.95% in assay [2]; 3.53% in assay [3]; 12.1% in [4]; 4.32% in assay [5]; -0.03% in [6]. The inhibition is -1.42% in assay [7], 0.94% in [8], -0.75% in assay [9] and 1.1% in [10].

For `CCCN1CCC=C(c2ccc(Nc3nc(Nc4ccccc4C(N)=O)c4cc[nH]c4n3)c(C)c2)C1`, the inhibition in assay [1] turned out to be 7.97%; in assay [2] it was 13.9%; in assay [3] it was 53.6%; in [4], 70.8%; in [5], 20.8%; in assay [6] it was 9%. Also, the inhibition in [7] came out at 26.6%; in assay [8], 27.4%; in [9] it was 63.1%; in assay [10], 4.83%.

Turning to `NC(=O)c1ccc(-c2nc(-c3ccccn3)c(-c3ccc4c(c3)OCO4)[nH]2)cc1`, the inhibition in assay [1] is 6.43%; in assay [2], 5.18%; in assay [3] it was 2.1%; in [4], 6.47%; in assay [5] it was 1.63%; in assay [6], 0.44%. Besides, the inhibition in [7] was -0.31%; in [8], 1.36%; in [9] it was 2.49%; in [10], 1.15%.
